# Assay results published in PubChem BioAssay (NCATS).
# Unmarked numbers belong to inactive results. Results filed as inconclusive are left out. Active and inactive are the calls of the source. Calls come from the whole dose curve; as a rule, active = well fitted curve in the direction sought with a large enough effect; inconclusive = small, poorly fitted or top-dose-only effect, or another doubt; inactive = no such curve, though single readings can be large; an effect the other way counts as inactive or inconclusive.
# Key:
# [1] = target: Cytochrome P450 3A4 (Homo sapiens) (UniProt P08684); assay: qHTS Assay for Inhibitors and Substrates of Cytochrome P450 3A4 (AID 884); note: potency is the fitted concentration of half-maximal effect; nearly all actives have a fitted effect of over 50% in size
# Cytochrome P450 3A4 (Homo sapiens), sequence (P08684 whole entry, looked up): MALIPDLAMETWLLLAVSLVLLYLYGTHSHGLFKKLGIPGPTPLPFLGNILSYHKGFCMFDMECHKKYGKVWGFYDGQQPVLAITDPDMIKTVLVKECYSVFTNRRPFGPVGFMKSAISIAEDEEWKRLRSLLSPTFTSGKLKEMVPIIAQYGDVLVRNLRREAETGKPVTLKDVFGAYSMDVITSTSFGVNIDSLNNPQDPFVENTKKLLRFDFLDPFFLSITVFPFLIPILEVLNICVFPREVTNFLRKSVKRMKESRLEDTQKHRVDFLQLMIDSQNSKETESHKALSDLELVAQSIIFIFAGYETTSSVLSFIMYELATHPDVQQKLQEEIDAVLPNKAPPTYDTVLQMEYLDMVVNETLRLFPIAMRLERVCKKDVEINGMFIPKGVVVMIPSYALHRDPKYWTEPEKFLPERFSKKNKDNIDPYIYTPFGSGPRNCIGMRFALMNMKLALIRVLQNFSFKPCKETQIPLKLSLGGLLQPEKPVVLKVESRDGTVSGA
# Summary of the method: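 20 nM human CYP3A4 with 25 uM Luciferin-PPXE (at KM) in 200 mM KPO4, preincubated 10 min with compound; NADPH regeneration started a 60 min RT reaction. Luciferin detected by luminescence, normalized to 57 uM ketoconazole as full inhibition.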
# [2] = target: Cytochrome P450 3A4 (Homo sapiens) (UniProt P08684); assay: qHTS Assay for Activators of Cytochrome P450 3A4 (AID 885); note: nearly all actives have a fitted effect of over 65% in size
# Summary of the method: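 Human CYP3A4 (20 nM) with Luciferin-PPXE at 25 uM (its KM) in 200 mM KPO4; 10 min compound preincubation, then NADPH regeneration and 60 min reaction at RT. Luciferin read by luminescence; normalized to 57 uM ketoconazole full inhibition.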
# [3] = target: Cytochrome P450 2D6 (Homo sapiens) (UniProt P10635); assay: qHTS Assay for Inhibitors and Substrates of Cytochrome P450 2D6 (AID 891); note: potency is the fitted concentration of half-maximal effect; nearly all actives have a fitted effect of over 60% in size
# Cytochrome P450 2D6 (Homo sapiens), sequence (P10635 whole entry, looked up): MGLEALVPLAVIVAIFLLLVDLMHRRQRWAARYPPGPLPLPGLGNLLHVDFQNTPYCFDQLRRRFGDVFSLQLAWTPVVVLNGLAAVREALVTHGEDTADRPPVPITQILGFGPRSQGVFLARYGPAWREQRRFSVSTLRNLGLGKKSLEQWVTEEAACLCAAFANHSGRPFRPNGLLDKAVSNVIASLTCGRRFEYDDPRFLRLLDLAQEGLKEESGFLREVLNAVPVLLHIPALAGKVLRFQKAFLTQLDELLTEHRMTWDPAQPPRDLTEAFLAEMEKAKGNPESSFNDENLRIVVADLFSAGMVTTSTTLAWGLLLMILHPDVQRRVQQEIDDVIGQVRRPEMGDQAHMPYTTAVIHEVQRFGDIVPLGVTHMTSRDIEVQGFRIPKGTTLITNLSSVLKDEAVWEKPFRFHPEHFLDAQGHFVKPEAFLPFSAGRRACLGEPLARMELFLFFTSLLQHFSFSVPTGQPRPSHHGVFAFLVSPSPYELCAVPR
# Summary of the method: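 Human CYP2D6 (5 nM) with 30 uM Luciferin-ME EGE (at Km) in 100 mM KPO4, compound preincubated 10 min, then NADPH regeneration system for 60 min at room temperature. Luciferin read by luminescence; normalized to 1.43 uM quinidine.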
# [4] = target: Cytochrome P450 2C19 (Homo sapiens) (UniProt P33261); assay: qHTS Assay for Inhibitors and Substrates of Cytochrome P450 2C19 (AID 899); note: nearly all actives have a fitted effect of over 60% in size; note: potency is the fitted concentration of half-maximal effect
# Cytochrome P450 2C19 (Homo sapiens), sequence (P33261 whole entry, looked up): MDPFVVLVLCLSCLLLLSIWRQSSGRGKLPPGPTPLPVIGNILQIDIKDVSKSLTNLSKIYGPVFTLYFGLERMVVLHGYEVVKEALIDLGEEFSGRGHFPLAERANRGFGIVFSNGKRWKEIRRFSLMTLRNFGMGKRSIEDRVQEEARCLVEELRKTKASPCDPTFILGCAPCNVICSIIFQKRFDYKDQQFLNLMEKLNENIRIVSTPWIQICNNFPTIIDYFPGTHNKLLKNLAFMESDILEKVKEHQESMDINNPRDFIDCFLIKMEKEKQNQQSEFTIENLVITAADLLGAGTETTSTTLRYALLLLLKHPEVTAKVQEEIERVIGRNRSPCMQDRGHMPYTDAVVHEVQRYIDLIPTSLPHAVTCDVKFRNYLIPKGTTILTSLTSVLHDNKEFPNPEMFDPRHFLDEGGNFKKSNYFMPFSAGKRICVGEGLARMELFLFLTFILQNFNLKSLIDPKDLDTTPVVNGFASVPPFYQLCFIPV
# Summary of the method: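 Human CYP2C19 (5nM) with Luciferin-H EGE at 10uM (its KM) in 50mM KPO4 was preincubated with compound for 10 min at 37C. NADPH regeneration started a 60 min 37C reaction. Luciferin was read by luminescence, normalized to 57uM ketoconazole.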
# [5] = Confirmation and Secondary Assay for Modulators of Hemoglobin Beta Chain Splicing at IVS2 654 locus (AID 910);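 note: per-well total GFP intensity by laser scanning cytometry after 2-day treatment; % of control where 0% means no effect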
# Summary of the method: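 HeLa cells stably carrying EGFP interrupted by mutant beta-globin IVS2-654 intron (CMV-driven) were treated with compound for 2 days at 37C; corrected splicing was scored as total peak GFP intensity per well (488 nm excitation, 500-520 nm emission).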
# [6] = Confirmation and Secondary Assay for Modulators of Hemoglobin Beta Chain Splicing at IVS2 705 locus (AID 930);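 note: HeLa cells stably expressing the EGFP-705 splicing reporter; GFP fluorescence per well restored by corrected splicing of the IVS2-705 intron in EGFP; series mostly up to about 46 µM; % of control where 0% means no effect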
# Summary of the method: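 First, HeLa EGFP-705 cells are seeded at 500/well in Optimem with 2% FCS and left overnight. Next, compound or DMSO is added for 2 days. Finally wells are laser-scanned and total peak GFP intensity scored.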
smiles,measurement,setting,value
C=CC[C@@H]1C=C[C@H](O/N=C(\C)CCN2CCCCc3nc(C)c(C)cc32)[C@H](CO)O1,Potency,[1],3.98 µM (active)
same,"activity change, positive = activation",[2],-81.7% [at 11.4 µM]
same,Potency,[3],3.98 µM (active)
C/C(CCC(=O)OC[C@@H]1O[C@H](C#Cc2ccccc2)C=C[C@@H]1Oc1ccc(C)cc1)=N/O[C@@H](C)CN1CCCCc2nc(C)c(C)cc21,Potency,[1],3.16 µM (active)
same,"activity change, positive = activation",[2],-94.6% [at 11.4 µM]
CN1C[C@@H]2C(c3ccc(Cl)nc3)C3(c4cccnc4)CC2(C3)[C@H]1c1ccccc1 (stereo partly drawn),Potency,[1],7.94 µM (active)
same,Potency,[2],inactive
Cc1cc(F)ccc1OC1C=CC(c2ccc3c(c2)OCO3)OC1CO (stereo not drawn),Potency,[1],3.16 µM (active)
same,"activity change, positive = activation",[2],-72.5% [at 11.4 µM]
same,Potency,[4],inactive
COC(=O)C/C=C\[C@@H](C)[C@@H](/C=N\OC[C@@H]1O[C@H](c2ccccc2)C=C[C@@H]1Oc1ccc(OC)cc1)OC,Potency,[1],3.16 µM (active)
same,"activity change, positive = activation",[2],-96.1% [at 11.4 µM]
same,Potency,[4],1.58 µM (active)
C[C@@H](c1ccccc1)N1C(=O)[C@H]2[C@H]3[C@H](O)[C@H](O)C/C(=N/OC[C@@H](O)COCc4ccco4)[C@@H]3CC[C@@H]2C1=O,Potency,[1],3.16 µM (active)
same,"activity change, positive = activation",[2],-82.9% [at 11.4 µM]
same,Potency,[4],inactive
Cc1ccc(S(=O)(=O)N[C@H]2COC(=O)[C@@H](Cc3ccccc3)NC(=O)[C@@H](C)COC(=O)C/C=C\[C@@H]2C)cc1,Potency,[1],3.98 µM (active)
same,"activity change, positive = activation",[2],-80.1% [at 11.4 µM]
same,Potency,[4],inactive
C=C1C(=O)OC2C[C@@]3(C)CCCC(C)C3=CC12 (stereo partly drawn),Potency,[1],7.94 µM (active)
same,Potency,[2],inactive
same,outcome,[5],inactive
same,outcome,[6],inactive
